Measurements from PubChem BioAssay AID1159580 (chemical genetic matrix, 2015).
Screen size: about 5,500 compounds; about 2,000 (36%) were called active. About 18% were inconclusive and are not listed. No stated cut-off is given here; in the data, active means normalized growth mostly below about 0.91 (no sharp cut-off); inconclusive means no clear call, values can overlap the other calls; inactive means mostly above about 0.92. The list shows a part of the results.

Assay: chemical genetic growth profiling, strain panel (AID 1159580);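 further: tested at 20 µM; growth read once vehicle control cultures reached saturation at 30 °C; 1 = growth at the plate median or of vehicle wells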
Settings: growth OD

Measured: normalized growth

COc1cc(NC(C)CCCN)c2ncccc2c1 (configuration not stated)
inactive: S. cerevisiae deletion strains, locus YJR075W, strain HOC1, stronger effect = lower value 1 | S. cerevisiae deletion strains, locus YKL009W, strain mrt4, stronger effect = lower value 1.02 | S. cerevisiae deletion strains, locus YKL068W, stronger effect = lower value 1.01 | S. cerevisiae deletion strains, locus YKL085W, strain MDH1 (second series), stronger effect = lower value 1 | S. cerevisiae deletion strains, locus YKL085W, strain MDH1, stronger effect = lower value 1 | S. cerevisiae deletion strains, locus YKL160W, strain elf1, stronger effect = lower value 0.942 | S. cerevisiae deletion strains, locus YKL190W, strain CNB1, stronger effect = lower value 1 | S. cerevisiae deletion strains, locus YKR001C, strain vps1, stronger effect = lower value 1.01 | S. cerevisiae deletion strains, locus YKR026C, strain gcn3, stronger effect = lower value 1.01 | S. cerevisiae deletion strains, locus YKR091W, strain srl3, stronger effect = lower value 0.999 | S. cerevisiae deletion strains, locus YLL001W, strain dnm1, stronger effect = lower value 0.965 | S. cerevisiae deletion strains, locus YLL026W, stronger effect = lower value 0.998 | S. cerevisiae deletion strains, locus YLL041C, strain sdh2, stronger effect = lower value 1 | S. cerevisiae deletion strains, locus YLR027C, strain aat2, stronger effect = lower value 0.997 | S. cerevisiae deletion strains, locus YLR039C, strain RIC1, stronger effect = lower value 1.03 | S. cerevisiae deletion strains, locus YLR058C, strain SHM2, stronger effect = lower value 1.01 | S. cerevisiae deletion strains, locus YLR102C, strain apc9, stronger effect = lower value 1.01 | S. cerevisiae deletion strains, locus YLR113W, strain HOG1, stronger effect = lower value 1.06 | S. cerevisiae deletion strains, locus YLR221C, strain rsa3, stronger effect = lower value 1.01 | S. cerevisiae deletion strains, locus YLR258W, strain gsy2, stronger effect = lower value 1.04 | S. cerevisiae deletion strains, locus YLR262C, strain YPT6 (second series), stronger effect = lower value 0.956 | S. cerevisiae deletion strains, locus YLR262C, strain YPT6, stronger effect = lower value 1.05 | S. cerevisiae deletion strains, locus YLR268W, strain sec22, stronger effect = lower value 1.02 | S. cerevisiae deletion strains, locus YLR320W, strain mms22, stronger effect = lower value 0.987 | S. cerevisiae deletion strains, locus YLR330W, strain CHS5, stronger effect = lower value 1 | S. cerevisiae deletion strains, locus YLR342W, strain FKS1 (second series), stronger effect = lower value 0.947 | S. cerevisiae deletion strains, locus YLR342W, strain FKS1, stronger effect = lower value 0.991 | S. cerevisiae deletion strains, locus YLR357W, strain rsc2, stronger effect = lower value 0.991 | S. cerevisiae deletion strains, locus YLR370C, strain arc18, stronger effect = lower value 1.02 | S. cerevisiae deletion strains, locus YLR371W, strain rom2, stronger effect = lower value 1.01 | S. cerevisiae deletion strains, locus YLR384C, strain iki3, stronger effect = lower value 1.02 | S. cerevisiae deletion strains, locus YLR418C, strain cdc73, stronger effect = lower value 0.988 | S. cerevisiae deletion strains, locus YML016C, strain PPZ1, stronger effect = lower value 1.01 | S. cerevisiae deletion strains, locus YML032C, strain rad52, stronger effect = lower value 1.01 | S. cerevisiae deletion strains, locus YML120C, strain ndi1, stronger effect = lower value 0.995 | S. cerevisiae deletion strains, locus YML124C, strain tub3, stronger effect = lower value 1.01 | S. cerevisiae deletion strains, locus YMR058W, strain fet3, stronger effect = lower value 0.999 | S. cerevisiae deletion strains, locus YMR078C, strain ctf18, stronger effect = lower value 0.997 | S. cerevisiae deletion strains, locus YMR125W, strain sto1, stronger effect = lower value 0.951 | S. cerevisiae deletion strains, locus YMR129W, stronger effect = lower value 1.01 | S. cerevisiae deletion strains, locus YMR205C, strain PFK2, stronger effect = lower value 0.962 | S. cerevisiae deletion strains, locus YMR223W, strain ubp8, stronger effect = lower value 0.991 | S. cerevisiae deletion strains, locus YMR231W, strain pep5, stronger effect = lower value 1.01 | S. cerevisiae deletion strains, locus YMR263W, strain SAP30, stronger effect = lower value 1 | S. cerevisiae deletion strains, locus YMR307W, strain GAS1, stronger effect = lower value 0.951 | S. cerevisiae deletion strains, locus YNL067W, strain RPL9B, stronger effect = lower value 1.01 | S. cerevisiae deletion strains, locus YNL071W, strain lat1, stronger effect = lower value 1.01 | S. cerevisiae deletion strains, locus YNL128W, strain TEP1, stronger effect = lower value 1 | S. cerevisiae deletion strains, locus YNL153C, strain GIM3, stronger effect = lower value 1.01 | S. cerevisiae deletion strains, locus YNL183C, strain NPR1, stronger effect = lower value 0.972 | S. cerevisiae deletion strains, locus YNL209W, strain ssb2, stronger effect = lower value 1 | S. cerevisiae deletion strains, locus YNL233W, strain BNI4, stronger effect = lower value 1 | S. cerevisiae deletion strains, locus YNL248C, strain rpa49, stronger effect = lower value 0.938 | S. cerevisiae deletion strains, locus YNL250W, strain rad50, stronger effect = lower value 1.02 | S. cerevisiae deletion strains, locus YNL271C, strain bni1, stronger effect = lower value 1.02 | S. cerevisiae deletion strains, locus YNL298W, strain CLA4, stronger effect = lower value 1.02 | S. cerevisiae deletion strains, locus YNL307C, strain MCK1, stronger effect = lower value 1 | S. cerevisiae deletion strains, locus YNL322C, strain KRE1 (second series), stronger effect = lower value 1 | S. cerevisiae deletion strains, locus YNL322C, strain KRE1, stronger effect = lower value 1 | S. cerevisiae deletion strains, locus YNR049C, strain mso1, stronger effect = lower value 1 | S. cerevisiae deletion strains, locus YNR052C, strain pop2, stronger effect = lower value 1.02 | S. cerevisiae deletion strains, locus YOL006C, strain TOP1, stronger effect = lower value 1.03 | S. cerevisiae deletion strains, locus YOL012C, strain htz1 1 | S. cerevisiae deletion strains, locus YOL147C, strain pex11, stronger effect = lower value 1.02 | S. cerevisiae deletion strains, locus YOR001W, strain rrp6, stronger effect = lower value 1.02 | S. cerevisiae deletion strains, locus YOR061W, strain CKA2, stronger effect = lower value 1 | S. cerevisiae deletion strains, locus YOR069W, strain VPS5, stronger effect = lower value 1.01 | S. cerevisiae deletion strains, locus YOR070C, strain gyp1, stronger effect = lower value 1.02 | S. cerevisiae deletion strains, locus YOR080W, strain dia2, stronger effect = lower value 1.01 | S. cerevisiae deletion strains, locus YOR083W, strain WHI5, stronger effect = lower value 0.958 | S. cerevisiae deletion strains, locus YOR106W, strain vam3, stronger effect = lower value 0.959 | S. cerevisiae deletion strains, locus YOR136W, strain idh2, stronger effect = lower value 1.01 | S. cerevisiae deletion strains, locus YOR144C, strain elg1, stronger effect = lower value 1.01 | S. cerevisiae deletion strains, locus YOR184W, strain ser1, stronger effect = lower value 1.04 | S. cerevisiae deletion strains, locus YOR231W, strain MKK1, stronger effect = lower value 1 | S. cerevisiae deletion strains, locus YOR265W, strain rbl2, stronger effect = lower value 1.02 | S. cerevisiae deletion strains, locus YOR270C, strain vph1, stronger effect = lower value 1.05 | S. cerevisiae deletion strains, locus YOR290C, strain snf2, stronger effect = lower value 0.997 | S. cerevisiae deletion strains, locus YOR316C, strain cot1, stronger effect = lower value 1.01 | S. cerevisiae deletion strains, locus YPL051W, strain arl3, stronger effect = lower value 0.982 | S. cerevisiae deletion strains, locus YPL055C, strain LGE1, stronger effect = lower value 1 | S. cerevisiae deletion strains, locus YPL078C, strain atp4, stronger effect = lower value 0.96 | S. cerevisiae deletion strains, locus YPL106C, strain sse1, stronger effect = lower value 1 | S. cerevisiae deletion strains, locus YPL240C, strain hsp82, stronger effect = lower value 1.01 | S. cerevisiae deletion strains, locus YPL241C, strain CIN2, stronger effect = lower value 1 | S. cerevisiae deletion strains, locus YPL256C, strain CLN2, stronger effect = lower value 1.07 | S. cerevisiae deletion strains, locus YPR119W, strain clb2, stronger effect = lower value 1.01 | S. cerevisiae deletion strains, locus YPR141C, strain kar3, stronger effect = lower value 1.01 | S. cerevisiae deletion strains, locus YPR163C, strain tif3, stronger effect = lower value 1.01 | S. cerevisiae deletion strains, locus YPR167C, strain met16, stronger effect = lower value 1.02 | S. cerevisiae deletion strains, strain wtn01, stronger effect = lower value 1.02 | S. cerevisiae strains, strain wild type, stronger effect = lower value 1
